Values joined by “and” are separate entries in the source; they are usually repeats but may differ in a detail not shown here. Identical values can stand only once. Active and inactive are the calls of the source. Cut-off read from the data, not from the text of the source, unless noted: active = inhibition above about 80%; inactive = the rest.
Tests used:
[1] = target: NAD(+) hydrolase SARM1 (Homo sapiens) (UniProt Q6SZW1); test: blocking NAD cleavage by SARM1 SAM-TIR – cell lysate, NAD-Glo luminescence (AID 1508614;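 active = compound whose remaining NAD level is above about 45 nM, limit read from the data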;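 note: higher remaining NAD means stronger inhibition of SARM1 NADase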); conditions: SAM-TIR HEK293T lysate NADase, at 1 µM, stronger effect = higher value
Sequence of NAD(+) hydrolase SARM1 (Homo sapiens) (Q6SZW1 whole entry, looked up): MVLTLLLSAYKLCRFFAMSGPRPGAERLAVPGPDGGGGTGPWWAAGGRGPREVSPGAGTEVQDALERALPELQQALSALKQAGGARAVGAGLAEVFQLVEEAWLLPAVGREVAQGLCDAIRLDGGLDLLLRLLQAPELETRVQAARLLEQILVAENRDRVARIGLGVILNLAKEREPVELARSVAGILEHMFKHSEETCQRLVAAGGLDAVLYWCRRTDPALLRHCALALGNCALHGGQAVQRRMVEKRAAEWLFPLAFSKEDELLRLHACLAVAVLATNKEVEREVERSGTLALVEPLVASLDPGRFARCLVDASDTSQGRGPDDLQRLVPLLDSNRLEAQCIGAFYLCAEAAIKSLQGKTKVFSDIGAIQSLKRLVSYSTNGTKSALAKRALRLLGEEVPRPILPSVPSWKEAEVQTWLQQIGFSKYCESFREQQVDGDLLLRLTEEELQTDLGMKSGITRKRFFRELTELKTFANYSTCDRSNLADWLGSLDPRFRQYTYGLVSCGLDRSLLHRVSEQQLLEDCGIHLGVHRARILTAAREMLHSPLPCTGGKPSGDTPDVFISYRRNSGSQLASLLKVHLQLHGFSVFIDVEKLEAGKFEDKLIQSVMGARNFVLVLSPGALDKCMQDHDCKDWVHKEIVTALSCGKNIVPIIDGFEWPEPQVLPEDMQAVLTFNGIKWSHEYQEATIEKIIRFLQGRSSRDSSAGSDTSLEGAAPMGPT

[2] = galactose survival enhancers in mitochondrial complex I cybrids – cell-based, galactose medium, ATP luminescence, primary screen (AID 1645843;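 active = z-score of at least 1.8 in each of two replicates, scored against plate mean and spread of sample wells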;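 note: positive z means more ATP and so rescue of galactose-driven cybrid death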); conditions: complex I mutant cybrid cells, 72 h, stronger effect = higher value
F380Y = test: BK channel mutant inhibitors and activators – cell-based, U2OS BacMam, thallium flux, beta subunits, selectivity assay, profiling panel (AID 1259406;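 active = thallium flux through the channel raised or lowered by more than 3 SD from vehicle-only wells, actives on both sides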;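 note: initial slope of Thallos dye fluorescence rise after thallium is added; log ratio against the mean of 0.3% DMSO vehicle wells on the same plate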); conditions: U2OS BacMam BK variants, at 30 µM
F380Y/beta1 = test: as above; conditions: U2OS BacMam BK variants, at 30 µM
[3] = growth inhibition, single agent or in combination, cell-based, chromothripsis tumors, cisplatin or BGB combos (AID 1671449); conditions: LFS_MB_P medulloblastoma cells;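 note: cells exposed for 96 hours; 0% = vehicle DMSO and 100% = killing by high DMSO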
[4] = growth inhibition, single agent and combos, cell-based, chromothripsis tumors, cisplatin or BGB combos (AID 1671450); conditions: HDN33 neuroblastoma cells, stronger effect = higher value;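 note: cells exposed to compound for four days; 0% = vehicle DMSO and 100% = cell killing by high DMSO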
[5] = growth inhibition, single agents and combos, ICB984, cell-based, cisplatin or BGB combos, synergistic combos for chromothripsis tumors (AID 1671451; call rule not given here;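 note: cells exposed for 96 hours before readout; 0% = vehicle DMSO and 100% = killing by high DMSO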); conditions: ICB984 medulloblastoma cells, drug combinations, stronger effect = higher value
[6] = growth inhibition, single agents and combos, LFS_MB_1R, cell-based, cisplatin or BGB combos, synergistic combos for chromothripsis tumors (AID 1671452); conditions: LFS_MB_1R medulloblastoma cells, stronger effect = higher value;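 note: cells exposed for 96 hours before readout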
[7] = growth inhibition, single agents and combos, HTB85, cell-based, BGB or cisplatin IC20 combos, synergistic combos for chromothripsis tumors (AID 1671453); conditions: HTB85 osteosarcoma cells, drug combinations, stronger effect = higher value;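 note: cells exposed for 96 hours before readout; 0% = vehicle DMSO and 100% = high DMSO killing control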
[8] = growth inhibition, single agents and combos, CRL2098, cell-based, BGB or cisplatin IC20 combos, synergistic combos for chromothripsis tumors (AID 1671454); conditions: CRL2098 osteosarcoma cells, drug combinations, stronger effect = higher value;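 note: cells exposed for 96 h before readout; 0% = vehicle DMSO and 100% = killing by high DMSO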
[9] = growth inhibition, single agents and combos, HD-MB03, cell-based, BGB or cisplatin IC20 combos, synergistic combos for chromothripsis tumors (AID 1671455; in the data active = inhibition above about 83%;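 note: 0% = vehicle DMSO and 100% = high DMSO as cytotoxic control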); conditions: HD-MB03 medulloblastoma cells, stronger effect = higher value
[10] = growth inhibition, single agents and combos, UWB1.289, cell-based, BGB or cisplatin combos, synergistic combos for chromothripsis tumors (AID 1671456); conditions: UWB1.289 ovarian carcinoma cells, stronger effect = higher value;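 note: cells exposed to compound for four days; 0% = vehicle DMSO and 100% = killing by high DMSO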
[11] = growth inhibition, single agents and combos, LFS_MB_2R, cell-based, cisplatin combos, synergistic combos for chromothripsis tumors (AID 1671457); conditions: LFS_MB_2R medulloblastoma cells, stronger effect = higher value;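 note: cells exposed to compound for four days before readout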
[12] = growth inhibition, MDA-MB-436, cell-based, BGB or cisplatin combos, synergistic combos for chromothripsis tumors (AID 1671458; call rule not given here;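 note: cells exposed for 96 hours; 0% = vehicle DMSO and 100% = killing by high DMSO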); conditions: MDA-MB-436 breast carcinoma growth inhibition, drug combinations, stronger effect = higher value
[13] = UWB1.289_BRCA1 ovarian cancer growth, cell-based, BGB or cisplatin combinations (AID 1671459); conditions: UWB1.289 BRCA1 ovarian carcinoma, drug combinations, stronger effect = higher value
[14] = drug combination toxicity in non-malignant astrocytes – cell-based, BGB or cisplatin IC20 combos, cytotoxicity control for chromothriptic childhood tumor combination screen (AID 1671460); conditions: Human astrocytes, viability inhibition, drug combinations, at 0.5 µM, stronger effect = higher value;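 note: cells exposed to compounds for 96 hours before viability readout; 0% = vehicle and 100% = killing control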
[15] = BT084 cell growth, single and combined drugs, ICGC_MB145, cisplatin and BGB IC40 combos (AID 1671461); conditions: BT084 medulloblastoma cells, drug combinations, stronger effect = higher value;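 note: cells exposed to drugs for 96 hours; 0% = vehicle DMSO and 100% = high DMSO full killing control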
[16] = RCMB18 cell growth, single agent and combined, cisplatin and BGB IC40 combos (AID 1671462); conditions: RCMB18 medulloblastoma cells, stronger effect = higher value;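 note: cells exposed to compound for four days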
[17] = CRL1545 cell growth, single agent and combined, cisplatin and BGB IC20 combos (AID 1671464); conditions: CRL1545 osteosarcoma cells, stronger effect = higher value;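 note: cells exposed to compound for 96 hours before readout; 0% = vehicle DMSO and 100% = high DMSO killing control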
[18] = measured here: combination with BGB IC40, at 0.05 µM
[19] = measured here: with BGB IC20 combination, at 0.5 µM
[20] = measured here: with cisplatin IC20 combination, at 0.5 µM
[21] = measured here: combination with cisplatin, at 0.5 µM
[22] = measured here: combination with cisplatin, at 5 µM

Question: With `Cc1nccn1CC1CCc2c(c3ccccc3n2C)C1=O` (stereo unspecified) as the molecule, how does the remaining NAD [1] read?
Answer: 10 nM (inactive)

Question: What about the z-score [2] of the same molecule?
Answer: 0.415 (inactive) and 0.495 (inactive) and 0.69 (inactive)

Question: What about the log fold change Tl+ flux (F380Y) of the same molecule?
Answer: 0.0107 (inactive) and 0.024 (inactive)

Question: What about the log fold change Tl+ flux (F380Y/beta1) of the same molecule?
Answer: 0.000378 (inactive) and -0.0486 (inactive)

Question: With `CNNCc1ccc(C(=O)NC(C)C)cc1` as the molecule, how does the remaining NAD [1] read?
Answer: 10 nM (inactive)

Question: What about the z-score [2] of the same molecule?
Answer: -0.975 (inactive) and 0.615 (inactive)

Question: What about the inhibition ([3]; at 0.5 µM, stronger effect = higher value) of the same molecule?
Answer: -4.96% (inactive) and -7.28% (inactive)

Question: What about the inhibition ([3]; measured here: combination with BGB IC20, at 0.005 µM) of the same molecule?
Answer: 0.865% and -3.27%

Question: What about the inhibition ([3]; measured here: combination with BGB IC40, at 0.005 µM) of the same molecule?
Answer: 4.15% and 7.38%

Question: What about the inhibition [3, 18] of the same molecule?
Answer: -4.16% and -2.23%

Question: And the inhibition ([3]; measured here: combination with cisplatin, at 0.5 µM, stronger effect = higher value)?
Answer: -13.4% and -33.1%

Question: What about the inhibition ([3]; measured here: combination with cisplatin, at 5 µM, stronger effect = higher value) of the same molecule?
Answer: 33.1% and 11.1%

Question: And the inhibition ([4]; BGB combo, at 5 µM)?
Answer: 11.7% and 16.1%

Question: And the inhibition ([4]; at 0.5 µM)?
Answer: 10.7% (inactive) and 6.09% (inactive)

Question: And the inhibition ([4]; cisplatin combo, at 5 µM)?
Answer: 11.5% and 15.1%

Question: What about the inhibition [4, 19] of the same molecule?
Answer: 8.82% and -6.43%

Question: What about the inhibition [4, 20] of the same molecule?
Answer: 7.54% and 20.8%

Question: And the inhibition ([4]; single agent, at 5 µM)?
Answer: 17.8% and 2.31%

Question: And the inhibition ([5]; BGB IC20 combo, at 0.005 µM)?
Answer: 9.83% and 1.87%

Question: And the inhibition ([5]; BGB IC40 combo, at 0.005 µM)?
Answer: -24.6% and -19.9%

Question: What about the inhibition ([5]; BGB IC40 combo, at 0.05 µM) of the same molecule?
Answer: -27.1% and 7.42%

Question: What about the inhibition ([5]; at 0.5 µM) of the same molecule?
Answer: -17.4% (inactive) and -14% (inactive)

Question: And the inhibition ([5]; cisplatin combo, at 0.05 µM)?
Answer: -31.7% and 4.83%

Question: And the inhibition ([5]; cisplatin combo, at 0.5 µM)?
Answer: -11.9% and -3.72%

Question: And the inhibition ([5]; cisplatin combo, at 5 µM)?
Answer: 2.16% and -28.3%

Question: What about the inhibition ([5]; measured here: 5 uM single agent, at 5 µM) of the same molecule?
Answer: 3.31% and -11.8%

Question: What about the inhibition ([6]; at 0.5 µM) of the same molecule?
Answer: 9.11% (inactive) and -17.9% (inactive)

Question: What about the inhibition [6, 18] of the same molecule?
Answer: 11.1% and -7.89%

Question: What about the inhibition [6, 21] of the same molecule?
Answer: 9.64% and -15.3%

Question: And the inhibition [6, 22]?
Answer: -32.2% and -1.85%

Question: What about the inhibition ([7]; at 0.5 µM) of the same molecule?
Answer: -1.94% (inactive) and -4.22% (inactive)

Question: What about the inhibition ([7]; measured here: with BGB IC20, at 0.5 µM) of the same molecule?
Answer: 2.72% and -14.1%

Question: What about the inhibition ([7]; measured here: with BGB IC20, at 5 µM) of the same molecule?
Answer: 4.14% and -30.2%

Question: What about the inhibition ([7]; measured here: with cisplatin IC20, at 0.5 µM) of the same molecule?
Answer: -5.46% and -13.6%

Question: And the inhibition ([7]; measured here: with cisplatin IC20, at 5 µM)?
Answer: -7.6% and -38.8%

Question: What about the inhibition ([7]; single agent, at 5 µM) of the same molecule?
Answer: 3.42% and -2.23%

Question: What about the inhibition ([8]; at 0.5 µM) of the same molecule?
Answer: 3.58% (inactive) and -35.9% (inactive)

Question: And the inhibition ([8]; measured here: combination with BGB at IC20, at 0.5 µM)?
Answer: -18.3% and -64.1%

Question: And the inhibition ([8]; measured here: combination with cisplatin at IC20, at 0.5 µM)?
Answer: -1.94% and -14.9%

Question: What about the inhibition ([9]; at 0.5 µM) of the same molecule?
Answer: 1.99% (inactive) and 3.37% (inactive)

Question: What about the inhibition ([9]; measured here: combo with BGB at IC20, at 0.5 µM) of the same molecule?
Answer: -4.48% and 4.11%

Question: What about the inhibition ([9]; measured here: combo with cisplatin at IC20, at 0.5 µM) of the same molecule?
Answer: 6.48% and 0.786%

Question: What about the inhibition ([10]; at 0.5 µM) of the same molecule?
Answer: 13% (inactive) and 7.15% (inactive)

Question: And the inhibition ([10]; measured here: inhibition with BGB combination, at 0.05 µM)?
Answer: 3.19% and 1.17%

Question: And the inhibition ([10]; measured here: inhibition with cisplatin combination, at 0.05 µM)?
Answer: 22.9% and 3.56%

Question: What about the inhibition ([11]; at 0.5 µM) of the same molecule?
Answer: 14.1% (inactive) and 0.23% (inactive)

Question: And the inhibition [11, 21]?
Answer: 6.63% and -1.71%

Question: And the inhibition [11, 22]?
Answer: 15.9% and -32.2%

Question: What about the inhibition ([12]; at 0.5 µM) of the same molecule?
Answer: 0.31% (inactive) and -0.08% (inactive)

Question: What about the inhibition ([12]; measured here: BGB combination, at 0.5 µM) of the same molecule?
Answer: 1.37% and 5.96%

Question: What about the inhibition ([12]; measured here: BGB combination, at 5 µM) of the same molecule?
Answer: -3.48% and 5.4%

Question: What about the inhibition ([12]; measured here: cisplatin combination, at 0.5 µM) of the same molecule?
Answer: 0.65% and -2.59%

Question: And the inhibition ([12]; measured here: cisplatin combination, at 5 µM)?
Answer: -3.21% and 0.056%

Question: And the inhibition ([13]; BGB combination, concentration series, at 5 µM)?
Answer: -3.07% and 11.5%

Question: And the inhibition ([13]; at 0.5 µM)?
Answer: 8.92% (inactive) and 4.36% (inactive)

Question: And the inhibition ([13]; cisplatin combination, concentration series, at 5 µM)?
Answer: 2.73% and 5.28%

Question: And the inhibition [14]?
Answer: -1.46% (inactive) and -4.45% (inactive)

Question: What about the inhibition ([14]; measured here: combo with BGB IC20) of the same molecule?
Answer: 4.04% and -5.12%

Question: What about the inhibition ([14]; measured here: combo with cisplatin IC20) of the same molecule?
Answer: -5.05% and -7.38%

Question: And the inhibition ([15]; at 0.5 µM)?
Answer: 9.13% (inactive) and -8.81% (inactive)

Question: And the inhibition ([15]; cisplatin combination, at 0.5 µM)?
Answer: -8.59% and 0.014%

Question: What about the inhibition ([15]; cisplatin combination, at 5 µM) of the same molecule?
Answer: 13.7% and 11%

Question: What about the inhibition ([15]; measured here: BGB IC40 combination 0.05 uM, at 0.05 µM) of the same molecule?
Answer: 8.15% and 2.42%

Question: And the inhibition ([15]; single agent, at 5 µM)?
Answer: -0.995% and -8.33%

Question: And the inhibition ([16]; at 0.5 µM)?
Answer: 5.59% (inactive) and 7.58% (inactive)

Question: And the inhibition ([16]; cisplatin combo, at 5 µM)?
Answer: 1.81% and -25.8%

Question: And the inhibition ([16]; measured here: BGB IC40 combination, at 0.05 µM)?
Answer: -9.15% and -22.9%

Question: And the inhibition [16, 21]?
Answer: 38.1% and 9.89%

Question: And the inhibition ([16]; single agent, at 5 µM)?
Answer: -25.5% and 7.57%

Question: What about the inhibition ([17]; at 0.5 µM) of the same molecule?
Answer: -9.96% (inactive) and 0.27% (inactive)

Question: What about the inhibition [17, 19] of the same molecule?
Answer: -28.2% and -29.3%

Question: And the inhibition [17, 20]?
Answer: -2.5% and 13.1%

Question: And the inhibition ([17]; single agent, at 0.05 µM)?
Answer: -6% and -6.52%

Question: And the inhibition ([17]; single agent, at 5 µM)?
Answer: -28.8% and -29%

Question: And the log fold change Tl+ flux (F380Y)?
Answer: -0.0305 (inactive)

Question: And the log fold change Tl+ flux (F380Y/beta1)?
Answer: 0.0168 (inactive)

Reference: PubChem BioAssay
